HepG2 viability = kills HepG2 cells in TGF-b inhibitor counter-screen; actives 0.76% (n = 410,000); AID 588856; Potency, µM (series often up to 46.1 µM), inactives show at the highest dose activity change, negative = cytotoxicity, actives largely listed as cytotoxic; HepG2 CAGA-GFP viability, ATP luminescence, 18 h
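HepG2 CAGA-GFP cells (1000/well, DMEM with 1% FBS) received compound, then TGF-beta at 500 pg/mL final, and were incubated 18 hours at 37 degrees C. Viability was read by CellTiter-Glo luminescence. Media-only wells were set as complete cell-killing and DMSO as no toxicity.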
TDP1 cell noCPT = qHTS for Inhibitors of human tyrosyl-DNA phosphodiesterase 1 (TDP1): qHTS in cells in absence of CPT. DT40 Tdp1-/- hTDP1 cells, no CPT, ATP luminescence, 48 h. Potency, µM (titrated, usually from 46.2 µM), without a hit: top-dose activity change, negative = growth inhibition, usual class: inhibitors. actives 15% (n = 420,000). AID 686978, 2013; also: % is scaled to controls: 0 for no effect and ±100 for the full control effect; nearly all actives have a fitted effect of over 55% in size
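A cellular qHTS used chicken DT40 cells lacking endogenous Tdp1 but carrying stably transfected human TDP1. Compounds were applied without camptothecin, and cell growth kinetics were judged by ATP-dependent luminescence after ≥48 hr.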
ATXN2 expr inh = inhibitors of ATXN2 expression | HEK-293 ATXN2-luciferase reporter, luminescence, 24 h | Potency, µM (highest dose often 57 µM), inactives show at the top dose activity change, negative = inhibition, actives largely listed as inhibitors | actives 0.72% (n = 360,000); also: % is scaled to controls: 0 for no effect and ±100 for the full control effect; nearly all actives have a fitted effect of over 55% in size
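qHTS (up to 57 uM final) was run with 24 h compound exposure of reporter cells at 37 °C. Each well was multiplexed: SteadyGlo luminescence measured ATXN2-luciferase expression after a fluorogenic Gly-Phe-AFC viability readout (25 uM final).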
TGFb SMAD3 inh = TGF-b pathway inhibition. HepG2 CAGA-GFP TGF-b/SMAD3 reporter, GFP fluorescence, 18 h; TGF-beta stimulated, 500 pg/mL final. Potency, µM (highest dose often 46.1 µM), for inactives: top-dose activity, negative = inhibition, hits mostly inhibitors. actives 1.2% (n = 410,000); also: % is scaled to controls: 0 for no effect and ±100 for the full control effect; nearly all actives have a fitted effect of over 65% in size
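HEPG2 CAGA-GFP reporter cells (1000/well, DMEM with 1% FBS) received compounds, then recombinant TGF-beta at 500 pg/mL final for 18 hours at 37 degrees C. Per-cell GFP summed per well was normalised to unstimulated and stimulated DMSO controls before curve fitting.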
S2 tox = reduces viability in counter-screen for ATXN expression inhibitors | S2 cells (HEK-293 line with an ATXN2-luciferase reporter) viability, CellTiter-Fluor protease fluorescence, 24 h | Potency, µM (doses to about 56.7 µM), most hits filed as cytotoxic | actives 0.49% (n = 400,000) | AID 651635; also: nearly all actives have a fitted effect of over 40% in size
DT40 TDP1 CPT = DT40-hTDP1 cell growth loss with CPT. Potency, µM (series often up to 46.2 µM), inactives show top-dose activity change, negative = growth inhibition, actives largely listed as inhibitors. actives 12% (n = 420,000). AID 686979. chicken DT40 Tdp1-/-;hTDP1 cells + 20 nM CPT, ATP luminescence, 48 h; also: % is scaled to controls: 0 for no effect and ±100 for the full control effect; nearly all actives have a fitted effect of over 55% in size
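Chicken DT40 Tdp1-/- cells stably complemented with human TDP1 were seeded at 400 cells/well in medium containing 20 nM camptothecin, exposed to pin-transferred compounds, and grown at 37 °C for at least 48 hr. Viability was read as ATP luminescence.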
Starred values were filed as active, the others as inactive; i = inactive; ? = inconclusive; . = no result shown; [ ] = remark or other dose. In the library only some 17% were active in any assay of this set; here they are far more common. Calls follow the shape of the dose curve; as a rule, active = well fitted curve in the direction sought with a large enough effect; inconclusive = small, poorly fitted or top-dose-only effect, or another doubt; inactive = no such curve, though single readings can be large; an effect the other way counts as inactive or inconclusive. Potency is read from the fitted curve at half-maximal effect.

SMILES	HepG2 viability	TDP1 cell noCPT	ATXN2 expr inh	TGFb SMAD3 inh	S2 tox	DT40 TDP1 CPT
CCN(c1cccc(C)c1)S(=O)(=O)c1cc2c3c(c1)CCC(=O)N3CCC2	-14%	?	3%	-6%	i	?
Cc1ccc(Cc2nnc(SCC(=O)Nc3c(C)cccc3C)[nH]c2=O)cc1	0%	6.5µM*	-3%	1%	i	?
COc1ccc(O)c(C(=O)c2cc(C#N)c(=O)n(CC3CCCO3)c2)c1 (stereo unspecified)	2%	?	3%	28%	i	?
CCN(CC)C(=O)c1sc2c(c1C)c(=O)n(CCc1ccccc1)c(=O)n2Cc1cccc(Cl)c1	-22%	15µM*	?	?	i	23µM*
CSc1ccc(/C=N/NC(=O)c2sccc2C)cc1	-34%	?	7%	-12%	i	?
COC(=O)[C@]1(Cc2ccccc2)N[C@H](CN(C)C(=O)Nc2ccc(C(F)(F)F)cc2)[C@@H]2C(=O)N(C)C(=O)[C@@H]21	-20%	?	4%	4%	i	12µM*
C/C(=N\Nc1ccccn1)c1ccc(C(C)C)cc1	-36%	?	31%	13µM*	i	?
CC(=O)c1cccc(NC(=O)COc2ccc3oc(=O)cc(C)c3c2)c1	-8%	?	-14%	2%	i	18µM*
COc1cccc2c1cc1c(=O)n(CC(=O)N3CCN(c4cc(Cl)ccc4C)CC3)nc(C)n12	11%	-22%	.	-7%	.	-15%
COc1ccc2c(CC(=O)Nc3ccc(OC)c(S(=O)(=O)N4CCOCC4)c3)coc2c1	-2%	?	13%	-7%	i	-13%
O=C(c1ccco1)N1N=C(c2cccs2)CC1c1ccco1 (stereo unspecified)	1%	10%	9%	4%	i	1%
CCOC(=O)N(C)C[C@H]1OCc2cnnn2CCCC(=O)N([C@@H](C)CO)C[C@H]1C	3%	-21%	10%	18%	i	6%
C/C(=N\Nc1nc2ccccc2[nH]1)c1cc2ccccc2o1	-42%	18µM*	10%	?	.	?
O=C(O)c1cccc(NC(=S)N/N=C/c2cccc(O)c2)c1	24%	1%	?	7%	i	13%
CCOC(=O)SC1=N/C(=C\c2ccc(N(C)C)cc2)C(=O)S1	-15%	-14%	8%	2%	i	-23%
OC[C@@H]1CN(Cc2ccco2)C[C@H](n2cnc3c(NCc4ccc(F)cc4)ncnc32)O1	-1%	-6%	11%	1%	i	-2%
C=C1CN(C(C(=O)OC)C(C)C)S(=O)(=O)c2ccc(F)cc21 (stereo unspecified)	0%	.	.	-20%	.	.
CCCN(CC(=O)Nc1ccccc1OC)C(=O)c1ccc(COc2ccccc2)o1	1%	?	-9%	11%	i	16µM*
CCn1c2ccccc2c2cc(CN3CCN(Cc4cc(OC)c(O)c(OC)c4)CC3)ccc21	-107%	10µM*	.	?	.	10µM*
O=C(COC(=O)c1ccccc1NC(=O)c1ccccc1)c1ccc([N+](=O)[O-])cc1	-3%	?	-6%	-17%	i	23µM*
C=CCn1c(SCC(=O)c2cccs2)nc2sc(C)cc2c1=O	-5%	21µM*	-8%	-14%	i	?
CCC(=O)N1N=C(c2ccc(Cl)cc2)CC1c1ccco1 (stereo unspecified)	-38%	12µM*	5%	-22%	i	23µM*
Cc1cc(C(=O)N/N=C/c2ccncc2)c(C)o1	-26%	-2%	16%	-1%	i	6%
COc1cc(C(=O)NNC(=S)NC(=O)c2ccc3c(c2)OCO3)cc(OC)c1OC	-29%	?	-39%	-17%	i	21µM*
CCOC(=O)N1CCN(C(=O)c2c[nH]c3ccc(S(=O)(=O)N(C)c4ccc(OCC)cc4)cc3c2=O)CC1	-35%	20%	7%	0%	i	-3%
SMILES	HepG2 viability	TDP1 cell noCPT	ATXN2 expr inh	TGFb SMAD3 inh	S2 tox	DT40 TDP1 CPT
CCCCCSc1nnc2c(n1)[nH]c1c(C)cccc12	4%	2.9µM*	13%	-8%	i	9.2µM*
Cc1cnc(CNc2cc(-c3ccccc3C(F)(F)F)ncn2)cn1	.	4%	.	.	.	4%
COC(=O)c1cn([C@@H]2C[C@@H](C(=O)N3CCCCCC3)N(Cc3cc4ccccc4s3)C2)nn1	.	-27%	.	.	?	-29%
N#C/C(=N\Nc1ccc(Cl)cc1)C(N)=S	-37%	5.8µM*	?	?	?	5.8µM*
Cc1ccc(C(=O)CCNc2cccc(Br)c2)o1	-12%	18µM*	3%	-5%	i	21µM*
CC1(C)O[C@H]2C[C@@H]3[C@H]4CCC5=CC(=O)C=C[C@]5(C)[C@@]4(F)[C@@H](O)C[C@]3(C)[C@]2(C(=O)CO)O1	.	.	-5%	.	.	.
Cc1cc(C)c(NC(=O)c2ccc3c(c2)CCN3S(C)(=O)=O)c(C)c1	2%	?	.	5%	i	?
NCc1cn(Cc2ccccc2)nc1-c1ccccc1	-3%	?	.	11%	.	11µM*
Cc1cccc2cc(CN(Cc3cccnc3)C(=O)c3ccccc3F)c(Cl)nc12	-22%	?	27%	-3%	i	?
CCOc1ccc(C2CC(c3c(O)c4ccccc4oc3=O)=NN2c2ccccc2)cc1OC (stereo unspecified)	-32%	?	1%	-3%	.	5%
CC1CN(S(=O)(=O)c2ccc(C(=O)Nc3nnc(-c4ccc5c(c4)CCCC5)o3)cc2)CC(C)O1 (stereo unspecified)	-4%	12µM*	?	?	i	6.5µM*
CSCCC(NC(=O)c1ccco1)C(=O)N1CC=C(c2ccccc2)CC1 (stereo unspecified)	-24%	?	-3%	?	i	?
COc1ccccc1CCNC(=O)c1cnn2c(C(F)F)cc(C)nc12	2%	23µM*	-13%	0%	i	21µM*
COc1cc(C(=O)OCC(=O)Nc2ccccc2)cc2c1OCCO2	0%	?	.	-13%	?	?
O=C1CSC(c2cccc(F)c2)N1c1ccccc1 (stereo unspecified)	-14%	?	.	-13%	i	-7%

Compound activity as filed in PubChem BioAssay.
